Measurements: the supplement of paper PMC10849652
Targets with a hit are over-represented here; the source holds about 7,900 in all. About 0.6% of all pairs of compound and target were hits. A number with no mark means an inactive call.

How the values were obtained:
Assay in all cases: log2 fold change, soluble protein after heating vs DMSO (PISA); higher = thermal stabilisation; K562 cells, 10 uM, 30 min; active = over 0.2 and 3.5 SD of the protein, either way, in both replicates (recomputed)
bafetinib = compound: Cc1ccc(NC(=O)c2ccc(CN3CC[C@H](N(C)C)C3)c(C(F)(F)F)c2)cc1Nc1nccc(-c2cncnc2)n1 [bafetinib]
Outline: (§1)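 Quantification of soluble protein used TMTpro 16plex LC-MS/MS, with channel sums equalised. Samples were the supernatant after 21,000xg for 90 min of pooled aliquots from K562 cells (2×10^6 cells/mL) treated with 10 μM compound for 30 min, heated for 3 min over 48°C-58°C, and extracted in PBS with 0.5% NP-40 at 4°C. Values, from duplicates, describe thermal stability against control samples on a log2 fold-change scale.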

[1] = compound: Cc1cccc(CC(=O)N2CCc3c2ccc(-c2cn(C)c4ncnc(N)c24)c3F)n1
Outline: as §1

nilotinib = compound: Cc1cn(-c2cc(NC(=O)c3ccc(C)c(Nc4nccc(-c5cccnc5)n4)c3)cc(C(F)(F)F)c2)cn1 [nilotinib]
Outline: as §1

[2] = compound: Cc1nc(Nc2n[nH]c3c2CN(C(=O)N[C@H](CN(C)C)c2ccccc2)C3(C)C)c2sccc2n1
Outline: as §1

dasatinib = compound: Cc1nc(Nc2ncc(C(=O)Nc3c(C)cccc3Cl)s2)cc(N2CCN(CCO)CC2)n1 [dasatinib]
Outline: as §1

[3] = compound: Cc1ncc(-c2ccnc(Nc3ccc(S(C)(=O)=O)cc3)n2)n1C(C)C
Outline: as §1

[4] = compound: Cn1cc(-c2ccc3c(c2)CCN3C(=O)Cc2cccc(C(F)(F)F)c2)c2c(N)ncnc21
Outline: as §1

[5] = compound: Cn1cc(-c2ccc3nnc(C(F)(F)c4ccc5ncccc5c4)n3n2)cn1
Outline: as §1

tipifarnib = compound: Cn1cncc1[C@@](N)(c1ccc(Cl)cc1)c1ccc2c(c1)c(-c1cccc(Cl)c1)cc(=O)n2C [tipifarnib]
Outline: as §1

mubritinib = compound: FC(F)(F)c1ccc(/C=C/c2nc(COc3ccc(CCCCn4ccnn4)cc3)co2)cc1 [mubritinib]
Outline: as §1

[6] = compound: NC(=O)Nc1cc(-c2cccc(F)c2)sc1C(=O)N[C@H]1CCCNC1
Outline: as §1

[7] = compound: NC(=O)c1cnc(N[C@@H]2CCCC[C@@H]2N)nc1Nc1cccc(-n2nccn2)c1
Outline: as §1

[8] = compound: NC1(c2ccc(-c3nc4ccn5c(=O)[nH]nc5c4cc3-c3ccccc3)cc2)CCC1
Outline: as §1

[9] = compound: NCC(=O)Nc1ccc(-n2nc(C(F)(F)F)cc2-c2ccc3c(ccc4ccccc43)c2)cc1
Outline: as §1

entinostat = compound: Nc1ccccc1NC(=O)c1ccc(CNC(=O)OCc2cccnc2)cc1 [entinostat]
Outline: as §1

vorinostat = compound: O=C(CCCCCCC(=O)Nc1ccccc1)NO [vorinostat]
Outline: as §1

citarinostat = compound: O=C(CCCCCCNC(=O)c1cnc(N(c2ccccc2)c2ccccc2Cl)nc1)NO [citarinostat]
Outline: as §1

silmitasertib = compound: O=C(O)c1ccc2c(c1)nc(Nc1cccc(Cl)c1)c1ccncc12 [silmitasertib]
Outline: as §1

[10] = compound: O=C1NC(=O)C(c2cnc3ccccn23)=C1c1cn2c3c(cc(F)cc13)CN(C(=O)N1CCCCC1)CC2
Outline: as §1

[11] = compound: c1cc(OCCN2CCCCC2)cc(-c2n[nH]c3ccc(-c4nnc[nH]4)cc23)c1
Outline: as §1

UniProt P35998, sequence (P35998 whole entry, looked up): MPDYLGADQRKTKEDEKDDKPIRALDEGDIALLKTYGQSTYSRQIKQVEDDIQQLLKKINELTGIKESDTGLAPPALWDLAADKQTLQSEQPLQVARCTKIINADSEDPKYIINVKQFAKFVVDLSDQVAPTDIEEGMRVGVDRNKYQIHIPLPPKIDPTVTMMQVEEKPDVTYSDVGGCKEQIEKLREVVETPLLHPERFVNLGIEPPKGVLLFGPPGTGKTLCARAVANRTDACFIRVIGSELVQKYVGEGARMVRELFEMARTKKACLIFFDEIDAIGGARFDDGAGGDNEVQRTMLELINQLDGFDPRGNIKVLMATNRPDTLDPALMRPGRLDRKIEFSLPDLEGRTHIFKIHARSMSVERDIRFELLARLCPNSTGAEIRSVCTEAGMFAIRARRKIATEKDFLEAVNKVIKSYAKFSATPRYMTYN
UniProt O00232, sequence (O00232 whole entry, looked up): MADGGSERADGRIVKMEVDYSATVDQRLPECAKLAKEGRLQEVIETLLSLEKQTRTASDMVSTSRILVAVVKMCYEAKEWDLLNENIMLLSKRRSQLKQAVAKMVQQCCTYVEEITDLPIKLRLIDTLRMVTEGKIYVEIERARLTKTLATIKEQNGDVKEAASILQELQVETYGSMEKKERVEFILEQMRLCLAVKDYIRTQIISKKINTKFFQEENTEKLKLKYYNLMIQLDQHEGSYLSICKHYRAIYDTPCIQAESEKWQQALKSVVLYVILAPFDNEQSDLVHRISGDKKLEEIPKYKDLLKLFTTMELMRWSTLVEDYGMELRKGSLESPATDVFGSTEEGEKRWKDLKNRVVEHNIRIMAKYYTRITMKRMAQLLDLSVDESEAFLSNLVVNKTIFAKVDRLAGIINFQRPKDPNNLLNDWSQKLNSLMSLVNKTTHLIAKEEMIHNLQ
UniProt Q9UMR5, sequence (Q9UMR5 whole entry, looked up): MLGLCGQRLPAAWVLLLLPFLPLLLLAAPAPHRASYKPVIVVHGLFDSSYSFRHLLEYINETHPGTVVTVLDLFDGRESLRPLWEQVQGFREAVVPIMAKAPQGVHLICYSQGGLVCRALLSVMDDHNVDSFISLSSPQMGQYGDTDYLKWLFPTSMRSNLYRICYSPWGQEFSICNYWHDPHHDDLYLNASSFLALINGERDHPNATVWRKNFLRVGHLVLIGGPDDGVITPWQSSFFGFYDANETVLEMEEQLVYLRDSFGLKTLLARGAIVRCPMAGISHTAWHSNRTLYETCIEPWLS
UniProt P49585, sequence (P49585 whole entry, looked up): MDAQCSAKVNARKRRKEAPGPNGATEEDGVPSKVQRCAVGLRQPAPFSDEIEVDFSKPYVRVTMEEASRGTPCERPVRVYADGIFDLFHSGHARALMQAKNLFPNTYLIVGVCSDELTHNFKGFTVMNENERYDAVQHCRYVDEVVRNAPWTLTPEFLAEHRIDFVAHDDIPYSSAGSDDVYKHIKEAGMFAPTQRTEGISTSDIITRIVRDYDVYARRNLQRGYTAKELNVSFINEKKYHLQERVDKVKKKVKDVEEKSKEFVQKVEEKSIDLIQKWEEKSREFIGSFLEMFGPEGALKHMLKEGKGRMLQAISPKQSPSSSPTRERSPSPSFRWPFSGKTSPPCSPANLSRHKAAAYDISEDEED
UniProt Q99575, sequence (Q99575 whole entry, looked up): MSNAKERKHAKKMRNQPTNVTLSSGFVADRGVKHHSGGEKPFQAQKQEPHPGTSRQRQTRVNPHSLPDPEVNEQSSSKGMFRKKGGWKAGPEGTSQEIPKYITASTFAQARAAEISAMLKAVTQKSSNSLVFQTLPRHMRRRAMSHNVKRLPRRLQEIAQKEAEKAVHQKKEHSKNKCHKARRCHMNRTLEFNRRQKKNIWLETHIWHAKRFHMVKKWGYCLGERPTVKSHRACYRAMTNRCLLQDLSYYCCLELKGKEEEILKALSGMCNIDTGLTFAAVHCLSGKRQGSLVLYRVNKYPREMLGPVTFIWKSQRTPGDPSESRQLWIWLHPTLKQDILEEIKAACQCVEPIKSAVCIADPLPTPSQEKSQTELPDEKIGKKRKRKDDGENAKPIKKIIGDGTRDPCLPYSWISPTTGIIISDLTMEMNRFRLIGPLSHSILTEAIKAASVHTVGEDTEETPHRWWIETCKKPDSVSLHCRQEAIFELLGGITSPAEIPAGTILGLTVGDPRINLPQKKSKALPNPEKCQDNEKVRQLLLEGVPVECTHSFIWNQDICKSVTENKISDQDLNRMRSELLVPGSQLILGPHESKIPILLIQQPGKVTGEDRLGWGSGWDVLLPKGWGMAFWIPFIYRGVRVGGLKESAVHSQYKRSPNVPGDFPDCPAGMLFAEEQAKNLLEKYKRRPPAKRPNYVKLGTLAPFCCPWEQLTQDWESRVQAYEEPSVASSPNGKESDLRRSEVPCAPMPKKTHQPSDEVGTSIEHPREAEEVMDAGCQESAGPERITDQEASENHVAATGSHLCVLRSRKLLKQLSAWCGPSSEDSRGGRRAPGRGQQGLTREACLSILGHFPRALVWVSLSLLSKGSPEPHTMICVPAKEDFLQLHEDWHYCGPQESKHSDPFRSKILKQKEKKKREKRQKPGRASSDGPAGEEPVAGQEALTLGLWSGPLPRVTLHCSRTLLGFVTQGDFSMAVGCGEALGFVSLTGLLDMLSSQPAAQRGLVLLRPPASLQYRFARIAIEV
UniProt Q5H8A4, sequence (Q5H8A4 whole entry, looked up): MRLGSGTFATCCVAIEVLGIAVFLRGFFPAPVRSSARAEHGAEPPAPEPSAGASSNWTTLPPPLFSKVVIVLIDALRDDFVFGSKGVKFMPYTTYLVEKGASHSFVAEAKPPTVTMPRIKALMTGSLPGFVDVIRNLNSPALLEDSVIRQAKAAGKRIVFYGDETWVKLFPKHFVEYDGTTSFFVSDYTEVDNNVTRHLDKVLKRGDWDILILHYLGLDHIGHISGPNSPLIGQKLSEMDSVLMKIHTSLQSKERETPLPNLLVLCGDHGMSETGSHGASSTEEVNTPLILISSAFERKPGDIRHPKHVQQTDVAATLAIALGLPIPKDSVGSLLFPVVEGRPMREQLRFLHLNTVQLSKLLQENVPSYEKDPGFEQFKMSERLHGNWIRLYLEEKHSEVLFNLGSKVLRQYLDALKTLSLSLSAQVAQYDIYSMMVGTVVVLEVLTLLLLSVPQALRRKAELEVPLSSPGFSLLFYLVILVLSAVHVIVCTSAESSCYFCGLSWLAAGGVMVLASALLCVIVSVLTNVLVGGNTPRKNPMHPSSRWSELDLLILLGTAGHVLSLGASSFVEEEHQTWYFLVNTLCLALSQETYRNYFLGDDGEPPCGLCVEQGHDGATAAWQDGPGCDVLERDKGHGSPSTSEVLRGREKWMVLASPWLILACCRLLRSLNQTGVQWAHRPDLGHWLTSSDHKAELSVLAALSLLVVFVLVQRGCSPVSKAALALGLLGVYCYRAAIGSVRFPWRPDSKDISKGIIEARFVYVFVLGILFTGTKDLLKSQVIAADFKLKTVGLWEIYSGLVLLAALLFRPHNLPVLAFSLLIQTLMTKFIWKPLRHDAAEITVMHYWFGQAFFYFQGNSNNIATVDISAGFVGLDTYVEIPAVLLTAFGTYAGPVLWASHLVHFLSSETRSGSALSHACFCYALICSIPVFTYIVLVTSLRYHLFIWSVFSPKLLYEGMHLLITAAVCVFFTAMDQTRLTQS
UniProt Q8TAP8, sequence (Q8TAP8 whole entry, looked up): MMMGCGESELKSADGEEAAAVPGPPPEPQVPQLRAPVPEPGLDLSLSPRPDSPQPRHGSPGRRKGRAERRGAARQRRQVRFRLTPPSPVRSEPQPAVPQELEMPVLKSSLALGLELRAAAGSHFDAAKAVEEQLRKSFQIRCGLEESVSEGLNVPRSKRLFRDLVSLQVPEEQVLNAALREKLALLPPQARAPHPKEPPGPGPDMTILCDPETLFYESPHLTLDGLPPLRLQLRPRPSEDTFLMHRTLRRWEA
UniProt P15735, sequence (P15735 whole entry, looked up): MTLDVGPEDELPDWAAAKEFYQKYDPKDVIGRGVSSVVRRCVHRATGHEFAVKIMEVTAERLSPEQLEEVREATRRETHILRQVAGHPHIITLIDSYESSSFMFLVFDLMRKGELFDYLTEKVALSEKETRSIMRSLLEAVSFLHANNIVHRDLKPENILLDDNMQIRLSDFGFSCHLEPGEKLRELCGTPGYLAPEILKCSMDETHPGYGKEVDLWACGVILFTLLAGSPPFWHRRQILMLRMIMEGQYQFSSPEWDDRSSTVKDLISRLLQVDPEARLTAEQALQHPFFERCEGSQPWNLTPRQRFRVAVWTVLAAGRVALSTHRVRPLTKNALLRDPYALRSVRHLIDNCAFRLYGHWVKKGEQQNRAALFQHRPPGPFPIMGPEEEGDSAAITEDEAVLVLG
UniProt Q6L8Q7, sequence (Q6L8Q7 whole entry, looked up): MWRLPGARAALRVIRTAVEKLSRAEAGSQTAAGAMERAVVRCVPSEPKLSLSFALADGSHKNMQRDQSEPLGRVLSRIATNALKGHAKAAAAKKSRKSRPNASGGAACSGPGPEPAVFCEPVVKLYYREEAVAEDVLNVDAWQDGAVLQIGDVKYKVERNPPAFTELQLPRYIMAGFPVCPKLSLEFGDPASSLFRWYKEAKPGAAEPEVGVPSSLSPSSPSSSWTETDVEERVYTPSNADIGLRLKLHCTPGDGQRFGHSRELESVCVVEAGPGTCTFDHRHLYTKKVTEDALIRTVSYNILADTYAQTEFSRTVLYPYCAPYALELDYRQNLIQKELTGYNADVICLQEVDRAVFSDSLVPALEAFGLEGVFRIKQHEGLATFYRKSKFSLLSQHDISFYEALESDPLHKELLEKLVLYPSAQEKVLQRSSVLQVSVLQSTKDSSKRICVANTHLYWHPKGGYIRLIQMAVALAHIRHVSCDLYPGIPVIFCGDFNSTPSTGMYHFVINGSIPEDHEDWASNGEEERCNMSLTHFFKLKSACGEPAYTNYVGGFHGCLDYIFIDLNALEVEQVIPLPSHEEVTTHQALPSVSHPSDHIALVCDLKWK
UniProt Q9Y3C6, sequence (Q9Y3C6 whole entry, looked up): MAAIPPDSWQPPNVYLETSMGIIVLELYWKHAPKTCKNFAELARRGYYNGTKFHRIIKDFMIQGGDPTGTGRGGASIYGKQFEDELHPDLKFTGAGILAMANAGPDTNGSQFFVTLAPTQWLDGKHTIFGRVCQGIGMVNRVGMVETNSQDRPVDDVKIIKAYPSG

Target | log2 fold change (bafetinib) | log2 fold change [1] | log2 fold change (nilotinib) | log2 fold change [2] | log2 fold change (dasatinib) | log2 fold change [3] | log2 fold change [4] | log2 fold change [5] | log2 fold change (tipifarnib) | log2 fold change (mubritinib) | log2 fold change [6] | log2 fold change [7] | log2 fold change [8] | log2 fold change [9] | log2 fold change (entinostat) | log2 fold change (vorinostat) | log2 fold change (citarinostat) | log2 fold change (silmitasertib) | log2 fold change [10] | log2 fold change [11]
POLR2I (UniProt P36954) | -0.044 | 0.024 | -0.026 | 0.233 | 0.079 | 0.338 | -0.029 | 0.021 | 0.072 | -0.054 | -0.025 | 0.115 | 0.102 | 0.067 | 0.114 | -0.243 | -0.09 | 0.028 | -0.091 | -0.005
PLIN2 (UniProt Q99541) | -0.326 | 0.037 | 0.184 | 0.03 | -0.219 | 0.04 | -0.016 | 0.047 | -0.105 | 0.027 | 0.019 | -0.194 | -0.353 | -0.059 | 0.077 | 0.203 | 0.027 | 0.035 | -0.046 | -0.044
PSMD12 (UniProt O00232) | 0.119 | 0.033 | 0.026 | 0.044 | 0 | -0.001 | -0.088 | -0.022 | 0.019 | -0.034 | -0.001 | 0.019 | -0.061 | 0.05 | 0.001 | 0.003 | -0.012 | -0.024 | 0.045 | -0.09
PPIL1 (UniProt Q9Y3C6) | 0.024 | -0.002 | -0.029 | 0.046 | -0.042 | 0.073 | -0.063 | -0.022 | -0.088 | 0.01 | -0.054 | 0.059 | 0.008 | -0.074 | -0.001 | -0.013 | 0.015 | 0.075 | 0.001 | -0.051
PPP1R35 (UniProt Q8TAP8) | -0.039 | 0.058 | 0.008 | -0.031 | -0.04 | -0.095 | -0.024 | -0.042 | -0.022 | 0.065 | 0.054 | -0.004 | -0.037 | -0.002 | -0.06 | -0.089 | -0.058 | 0.003 | 0.002 | -0.001
PGM3 isoform 4 (UniProt O95394) | 0.056 | 0.153 | -0.022 | 0.021 | -0.145 | -0.003 | 0.106 | 0.02 | -0.079 | 0.293 (active) | -0.039 | -0.118 | -0.147 | -0.063 | 0.015 | 0.061 | 0.046 | -0.012 | -0.008 | -0.024
PPT2 isoform 3 (UniProt Q9UMR5) | -0.301 (active) | -0.013 | 0.031 | 0.013 | 0.055 | -0.045 | 0.07 | 0.037 | 0.013 | 0.034 | 0.035 | 0.008 | -0.15 | 0.017 | 0.02 | 0.063 | 0.015 | 0.018 | 0.029 | 0.034
PMM1 (UniProt Q92871) | -0.2 | 0.022 | -0.606 (active) | -0.152 | -0.027 | 0.003 | 0.05 | 0.025 | 0.134 | 0.066 | 0.005 | 0.006 | -0.01 | 0.002 | -0.021 | 0.113 | 0.034 | -0.005 | 0.004 | -0.012
PCYT1A (UniProt P49585) | -0.142 | 0.035 | -1.47 (active) | -0.129 | -0.185 | -0.04 | 0.033 | 0.001 | 0.006 | 0.176 | -0.015 | -0.093 | -0.234 | -0.066 | 0.033 | 0.086 | 0.081 | 0.022 | -0.06 | -0.002
PDCD6 (UniProt O75340) | -0.11 | -0.005 | -0.071 | 0.042 | -0.021 | -0.026 | 0.027 | 0.022 | -0.034 | 0.009 | -0.066 | -0.08 | 0.117 | -0.106 | 0.081 | 0.028 | 0.064 | -0.022 | -0.096 | -0.024
POP1 (UniProt Q99575) | 0.019 | 0.002 | 0.074 | -0.018 | 0.039 | -0.037 | 0.042 | 0.007 | -0.036 | -0.006 | 0.072 | 0.025 | 0.03 | 0.045 | -0.019 | -0.013 | -0.003 | -0.011 | 0.038 | -0.128
PSMC2 (UniProt P35998) | 0.081 | 0.029 | -0.019 | 0.044 | 0.034 | -0.018 | -0.126 | -0.013 | 0.113 | -0.031 | 0.014 | -0.013 | 0.026 | 0.091 | -0.025 | -0.018 | -0.04 | -0.015 | 0.087 | -0.086
PHKG2 (UniProt P15735) | -0.047 | 0.044 | -0.177 | 0.321 (active) | -0.306 | 0.011 | -0.024 | -0.017 | -0.046 | -0.127 | 0.417 (active) | 0.088 | -0.064 | -0.035 | -0.007 | 0 | 0.122 | 0.052 | 0.023 | -0.045
PDE12 (UniProt Q6L8Q7) | -0.013 | 0.002 | -0.004 | 0.017 | -0.061 | -0.006 | 0.067 | 0.066 | -0.078 | 0.066 | -0.036 | 0.07 | -0.069 | -0.008 | 0.017 | -0.003 | 0.044 | -0.014 | -0.089 | 0.047
PIGG (UniProt Q5H8A4) | -0.034 | 0.047 | 0.083 | 0.007 | -0.013 | -0.022 | 0.004 | -0.044 | 0.012 | 0.038 | -0.046 | -0.032 | -0.06 | 0.052 | 0.039 | -0.104 | 0.052 | 0.025 | -0.019 | 0.029
PBK (UniProt Q96KB5) | 0.064 | 0.064 | -0.053 | -0.152 | -0.084 | 0.078 | -0.004 | 0.059 | -0.067 | -0.06 | -0.1 | -0.045 | -0.098 | -0.088 | 0.095 | 0.154 | 0.119 | 0.157 | 0.02 | -0.011
